PubChem BioAssay AID1508625 (Wald Lab, School of Medicine, Case Western Reserve …, 2021)

Assay: enhancers of NK cell killing of ovarian tumor cells, primary screen, imaging, OVCAR3, primary NK cells, calcein-AM imaging (AID 1508625);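 note: compound given to NK cells 16 h before adding targets at 1.5 to 1 ratio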
Details: OVCAR3 lysis by primary NK cells, at 5 µM; z-score: measured here: robust Z-score, single-point normalisation

| SMILES | corrected activity, negative = more killing [%] | z-score |
| --- | --- | --- |
| COc1ccc(C(=O)N2N=C(C3CCCCC3)CC2(O)C(F)(F)F)cc1OC (stereo unspecified) | -5.29 | -1.58 |
| O=C(Nc1ccc(Oc2ccccc2)cc1)c1nn(-c2ccc(Cl)cc2)c(=O)c2ccccc12 | -3.15 | -1.69 |
| O=C(Nc1cc2c(cc1C(=O)c1ccc(Br)cc1)OCCO2)c1ccc(Cl)cc1 | -4.2 | -1.3 |
| CCC(C)N1C(=O)c2ccccc2C1C(=O)NC1CCCCCC1 (stereo unspecified) | -6.27 | -1.78 |
| COCCN(CCOC)C(=O)c1cc2c(=O)n3ccccc3nc2s1 | -1.77 | -0.502 |
| COc1cccc(-c2nnc(-c3ccc([N+](=O)[O-])cc3)o2)c1 | 1.18 | 0.417 |
| O=C(Nc1ccc(Cl)cc1)c1cc(S(=O)(=O)NC2CCCC2)ccc1F | -2.8 | -0.756 |
| O=C(COc1ccccc1Br)NN=Cc1ccccc1Br | -7.58 | -2.41 |
| CCOc1cc(C(=S)N2CCCCC2)ccc1OC(=O)c1ccc([N+](=O)[O-])cc1 | 0.525 | 0.163 |
| Cc1c(NC(=O)CCCCCN2C(=O)c3ccccc3C2=O)c(=O)n(-c2ccccc2)n1C | -6.57 | -2.47 |
| C#CCN1C(=O)C(O)(CC(=O)c2ccc(OC)c(OC)c2)c2cc(Br)ccc21 (stereo unspecified) | -5.04 | -1.51 |
| COc1ccc(NC(=O)NCc2ccncc2)cc1 | -2.54 | -1.41 |
| Clc1ccc(OCCN2CCc3ccccc3C2)cc1 | -1.86 | -1.03 |
| COc1ccccc1CN1CCN(C2CCN(Cc3ccccc3)CC2)CC1 | 0.136 | 0.0605 |
| CCOc1ccc(NC(=O)Cn2c(=O)n(CCc3ccccc3)c(=O)c3c4c(sc32)CCCC4)cc1 | -8.33 | -2.36 |
| COc1ccc(C)cc1NC(=O)c1sc2nc(C)nc(N3CCCCC3C)c2c1C (stereo unspecified) | -3.27 | -1.75 |
| COc1cc(NC(=O)C(C)Oc2cccc(Cl)c2)cc(OC)c1 (stereo unspecified) | -3.89 | -2.16 |
| O=C1C(=O)N(CCCN2CCOCC2)C(c2ccco2)C1=C(O)c1ccc(F)cc1 (stereo unspecified) | -4.3 | -1.86 |
| COc1ccc(Nc2ccncc2[N+](=O)[O-])cc1 | -5.75 | -3.2 |
| O=C(Cn1cnc2ccccc2c1=O)NCCC(=O)N1CCOCC1 | -5.47 | -1.74 |
| O=C(O)c1ccc(S(=O)(=O)c2ccc3c(c2)C(=O)N(CC2CCCO2)C3=O)cc1 (stereo unspecified) | 0.388 | 0.146 |
| O=C(Nc1ccc2c(c1)CCC2)c1ccc2c(=O)n(C3CCCCC3)c(=S)[nH]c2c1 | -2.41 | -0.766 |
| CCCCC(=O)NC(=S)Nc1ccc(Cl)c(C(=O)O)c1 | -4.41 | -1.64 |
| CCOc1ccc(C2C(=C(O)c3ccccc3)C(=O)C(=O)N2CCO)cc1 (stereo unspecified) | -2.61 | -0.996 |

| SMILES | corrected activity, negative = more killing [%] | z-score |
| --- | --- | --- |
| O=C(Cn1cnc2sc3c(c2c1=O)CCCC3)NCCCC(=O)Nc1ccccc1F | -3.19 | -1.01 |
| Cn1c2ccccc2n2c(SCC(=O)O)nnc12 | -4.88 | -2.01 |
| C=CCNC(=O)c1ccc2snnc2c1 | -1.6 | -0.478 |
| CCCOc1ccc(C(=O)Nc2ccc3oc(-c4ccccc4)nc3c2)cc1 | -3.03 | -1.07 |
| CC1=NN(C(=O)c2ccc(C(N)=O)cc2)C(O)(C(F)(F)F)C1 (stereo unspecified) | -1.91 | -0.786 |
| COc1ccc(N(CC(=O)Nc2c(C)n(C)n(-c3ccccc3)c2=O)S(C)(=O)=O)c(OC)c1 | -0.645 | -0.246 |
| COc1ccc(C2NC(=O)c3c(sc4c3CCCC4)N2)cc1OC (stereo unspecified) | -2.78 | -1.1 |
| Cc1cc(Br)ccc1NC(=O)Cn1cnc2sc(C)c(S(=O)(=O)N3CCN(C)CC3)c2c1=O | -7.06 | -1.76 |
| CC(=O)c1ccc(NC(=O)c2ccc(C)c([N+](=O)[O-])c2)cc1 | -3.69 | -1.31 |
| CCOc1ccc(-n2c(SCc3ccccc3Cl)nc3c(c2=O)SCC3)cc1 | -3.11 | -0.774 |
| COc1cc(OC)c(C=Nc2ccc(OC(F)(F)F)cc2)cc1Br | -1.81 | -0.768 |
| COc1ccc(Cn2c(=S)[nH]c3cc(C(=O)NCc4ccccc4Cl)ccc3c2=O)cc1 | -10.8 | -3.45 |
| Cc1ccc(C)c(Cn2cccc2C#N)c1 | -4.01 | -1.08 |
| CCCCOC(=O)c1ccc2c(c1)C(=O)N(c1cccc(Cl)c1)C2=O | -8.14 | -2.52 |
| Cc1cccc(C)c1OCCNC(=O)c1cc2ccccc2o1 | -1.04 | -0.579 |
| O=C(NCc1ccccn1)c1sc2cc([N+](=O)[O-])ccc2c1Cl | -2.44 | -0.775 |
| CC1CCC(NC2CCCc3c2[nH]c2ccc([N+](=O)[O-])cc32)C1 (stereo unspecified) | 3.64 | 1.59 |
| Clc1ccccc1[C@@H]1Nc2ccccc2[C@@H]2C=CC[C@@H]21 | -1.75 | -0.523 |
| Cc1cc(Br)cc2c(N=NC(=O)c3ccccc3)c(O)[nH]c12 | -1.64 | -0.646 |
| Cc1c(C(=O)NCc2ccc(F)cc2)sc2ncn(Cc3ccccc3Cl)c(=O)c12 | -2.74 | -0.998 |
| CCOC(=O)C1CCN(c2ccc([N+](=O)[O-])cc2S(=O)(=O)N2CCOCC2)CC1 | -3.03 | -0.939 |
| O=C1OC(c2cccc(Cl)c2)=NC1=Cc1ccc(F)cc1 | -4.47 | -1.9 |
| Cc1ccc(NC(=O)CSc2nc3c(cc2C#N)CCCCC3)cc1 | 2.66 | 0.825 |
| Cc1oc(-c2cccc(Br)c2)nc1CN1CCC(C(=O)NC(C)CCc2ccccc2)CC1 (stereo unspecified) | -7.41 | -2 |

| SMILES | corrected activity, negative = more killing [%] | z-score |
| --- | --- | --- |
| Cc1c(Cl)cccc1N=Cc1ccc(O)cc1 | -1.33 | -0.563 |
| COc1ccc(N2C3=C(C(=O)CC(C)(C)C3)C(c3cccc(F)c3)C3=C2CC(C)(C)CC3=O)c(OC)c1 | -1.83 | -0.581 |
| N#Cc1c(SCC(=O)c2ccccc2)nsc1SCC(=O)c1ccccc1 | -5.48 | -2.94 |
| O=[N+]([O-])c1ccc2[nH]c3c(c2c1)CCCC3NC1Cc2ccccc2C1 (stereo unspecified) | 0.0593 | 0.0259 |
| Cc1cc(=O)oc2ccc(Oc3ccc(C#N)cc3[N+](=O)[O-])cc12 | -0.59 | -0.183 |
| CC(C)c1ccc(CNc2c([N+](=O)[O-])c(=O)oc3ccccc23)cc1 | -0.839 | -0.312 |
| O=C(c1ccc([N+](=O)[O-])cc1)N1N=C(C2CC2)CC1(O)C(F)F (stereo unspecified) | -2.43 | -1 |
| CCOc1ccccc1NC(=O)CC1Sc2ccc(C(F)(F)F)cc2NC1=O (stereo unspecified) | -3.99 | -2.14 |
| COc1ccc(CNC(=O)CSc2nc3cc(Cl)ccc3s2)cc1 | -1.73 | -0.516 |
| CC(C(=O)O)N1C(=O)C2C3CCC(C3)C2C1=O (stereo unspecified) | 1.01 | 0.359 |
| COc1cc(C=Nc2ccc(Oc3ccccc3)cc2)ccc1OC(C)=O | -3.39 | -1.34 |
| Cc1sc2c(c1C)c(=O)n(CCc1ccccc1)c(=O)n2Cc1cccc([N+](=O)[O-])c1 | -2.58 | -0.733 |
| Cc1ccc(C2C(=C(O)c3ccc(Cl)cc3)C(=O)C(=O)N2CCCn2ccnc2)cc1 (stereo unspecified) | -3.13 | -1.2 |
| COc1cc(C(=O)N2N=C(C3CC3)CC2(O)C(F)(F)F)cc(OC)c1OC (stereo unspecified) | -3.44 | -1.41 |
| C(=Cc1ccccc1)CN1CCN(C2c3ccccc3-c3ccccc32)CC1 | -0.148 | -0.0313 |
| OCCNCCCOc1cccc(Cl)c1Cl | 2.34 | 0.743 |
| O=C(CNc1ccc(Br)cc1)c1ccccc1 | -3.77 | -1.4 |
| CN1CCc2c(sc3c2C(=O)NC(c2cccc(OCc4ccccc4)c2)N3)C1 (stereo unspecified) | -3.2 | -0.991 |
| COc1ccc(OC(C)C(=O)Nc2ccc(Br)cc2)cc1 (stereo unspecified) | -7.07 | -2.19 |
| COc1ccc(S(=O)(=O)NCCc2ccccc2)c2ccccc12 | -3.37 | -1.46 |
| COc1ccc(N2CCN(C(=O)c3ccc4ccccc4n3)CC2)cc1 | -1.53 | -0.85 |
| COc1ccc(C=c2sc3nc4cc(C)c(C)cc4n3c2=O)cc1Br | -0.475 | -0.246 |
| O=C(NCc1ccccc1)c1ccc2c(=O)n(-c3cc(C(F)(F)F)ccc3Cl)c(=S)[nH]c2c1 | -5.46 | -1.74 |
| Cc1ccccc1NC(=O)OCc1ccccc1 | -1.84 | -1.03 |

| SMILES | corrected activity, negative = more killing [%] | z-score |
| --- | --- | --- |
| COc1ccc(NC(=O)c2coc(=O)c3ccccc23)cc1Cl | -3.91 | -1.24 |
| CCCCN(C(=O)c1cnc2n(c1=O)CCS2)c1ccccc1 | -5.28 | -1.68 |
| CCC(=O)Nc1ccc(Cl)c(NC(=O)COc2ccc(Br)cc2)c1 | -0.00546 | -0.00304 |
| COc1ccccc1NC(=O)c1ccccc1NC(=O)c1ccc(F)cc1 | -2.61 | -1.45 |
| CC(=O)Nc1ccc(-n2c(C)ccc2C)c(C(=O)O)c1 | -2.26 | -1.01 |
| O=C1C(=O)N(CO)C(c2ccccc2)C1=C(O)c1ccccc1 (stereo unspecified) | -3.26 | -1.23 |
| CN(C)c1ccc(C(=O)N2N=C(c3ccc(Cl)cc3)CC2(O)C(F)(F)F)cc1 (stereo unspecified) | -4.5 | -1.72 |
| CCOc1ccc(C2C(N3C(=O)c4ccc([N+](=O)[O-])cc4C3=O)C(=O)N2c2ccc(Cl)cc2)cc1 (stereo unspecified) | 0.896 | 0.278 |
| Cc1c(C(=O)O)oc2ccc(S(=O)(=O)N3CCOCC3)cc12 | -2.57 | -0.692 |
| COc1cc(NC(=O)c2cc(Cl)cc(Cl)c2OC)ccc1NC(=O)c1ccccc1Cl | -1.43 | -0.797 |
| O=[N+]([O-])c1ccc(C=Nn2c(CO)nc3ccccc32)cc1 | -5.03 | -1.6 |
| CCN(c1ccccc1C(=O)O)S(=O)(=O)c1cccc2nsnc12 | -4.09 | -1.22 |
| Cc1n[nH]c(C)c1CCC(=O)NN=Cc1ccccc1O | -1.49 | -0.652 |
| O=c1nc(C=Cc2ccc(Br)cc2)cc(C(F)(F)F)[nH]1 | 0.858 | 0.256 |
| Cc1cccc(C)c1NC(=O)c1sc2[nH]c(=O)c(C(=O)O)cc2c1N | -3.74 | -0.931 |
| CCOc1ccccc1C(=O)N1CCN(c2ccccc2OCC)CC1 | -2.5 | -1.03 |
| O=C(Cn1ccc([N+](=O)[O-])n1)Nc1ccc(I)cc1 | -4.86 | -1.51 |
| CCOC(=O)c1ccc(NC(=O)C(=O)N2CCCC2)cc1 | -5.89 | -2.55 |
| COCCNCCCSc1ccc(Cl)cc1 | -1.98 | -0.737 |
| COc1ccc(CNC(=O)CSc2nc3cc(C(F)(F)F)ccc3s2)cc1 | -4.55 | -2.53 |
| COc1cc([N+](=O)[O-])ccc1N1C(=O)C2C3C=CC(CC3)C2C1=O (stereo unspecified) | 0.65 | 0.231 |
